The source of these data is PubChem BioAssay AID1347418 (Sanford-Burnham Center for Chemical Genomics, 2020).

The whole screen tested about 1,300 compounds, of which about 750 (58%) were called active. The list shows a part of the results. Unmarked numbers belong to inactive results.

The assay deals with Sulfhydryl oxidase 1 (Homo sapiens) (UniProt O00391). Nature of the assay: inhibition of human sulfhydryl oxidase QSOX1 – biochemical, ROS-Glo H2O2 luminescence, HTS, primary screen (AID 1347418). Particulars: recombinant QSOX1, ROS-Glo H2O2 luminescence; at 12.5 µM; active compounds read high; active = any value above zero.
Sulfhydryl oxidase 1 (Homo sapiens), sequence (O00391 whole entry, looked up): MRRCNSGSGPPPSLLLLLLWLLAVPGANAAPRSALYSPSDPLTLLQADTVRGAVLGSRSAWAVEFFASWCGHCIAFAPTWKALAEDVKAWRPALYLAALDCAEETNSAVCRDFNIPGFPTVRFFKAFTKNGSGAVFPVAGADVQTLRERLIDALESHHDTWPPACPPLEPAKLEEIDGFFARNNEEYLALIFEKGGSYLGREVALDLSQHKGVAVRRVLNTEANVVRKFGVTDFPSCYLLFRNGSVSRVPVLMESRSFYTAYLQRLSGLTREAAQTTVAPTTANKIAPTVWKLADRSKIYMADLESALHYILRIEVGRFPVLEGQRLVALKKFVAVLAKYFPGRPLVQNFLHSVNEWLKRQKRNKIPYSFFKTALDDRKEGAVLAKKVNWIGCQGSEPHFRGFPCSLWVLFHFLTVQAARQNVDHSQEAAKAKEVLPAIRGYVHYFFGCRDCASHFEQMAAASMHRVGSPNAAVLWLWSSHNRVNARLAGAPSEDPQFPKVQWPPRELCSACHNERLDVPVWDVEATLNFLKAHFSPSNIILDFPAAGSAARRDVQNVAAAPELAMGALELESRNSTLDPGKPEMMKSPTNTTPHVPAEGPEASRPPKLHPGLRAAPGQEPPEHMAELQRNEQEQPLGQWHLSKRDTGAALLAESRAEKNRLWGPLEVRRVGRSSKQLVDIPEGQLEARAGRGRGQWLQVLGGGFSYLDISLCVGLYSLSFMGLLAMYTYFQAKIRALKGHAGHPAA
In general, inhibition refers to the change of the read-out against control, counted positive when it falls. As to `CCC(=O)c1ccc2c(c1)N(CCCN(C)C)c1ccccc1S2`, the inhibition was 20.9% (active). As for `c1ccc2c(c1)CCC[C@H]2Nc1nc2ccccc2[nH]1`, the figure is 12.1% (active); as for `NCCNC(=O)c1ncsc1-c1cccc(F)c1`, 0.5% (active). As for `CNCCCC12CCC(c3ccccc31)c1ccccc12`, the figure is -2.7%.

`CSc1ccc2c(c1)N(CCC1CCCCN1C)c1ccccc1S2` (configuration not stated): the inhibition was 46.5% (active). In the case of `NCCCS(=O)(=O)O` it was 4.4% (active); in that of `Cn1c(=O)c2[nH]c(-c3ccc(S(=O)(=O)O)cc3)nc2n(C)c1=O`, -2.4%; in that of `O=C1NC(=O)c2cc(Nc3ccccc3)c(Nc3ccccc3)cc21`, 44.9% (active). On to `N[C@@H](COP(=O)(O)O)C(=O)O`, for which the inhibition was -1.4%.

Regarding `CCCCC[C@H](CC(=O)NO)C(=O)N[C@H](C(=O)N1CCC[C@H]1CO)C(C)C`, the inhibition was -6.2%. In the case of `Nc1nc2[nH]c(=O)cnc2c(=O)[nH]1` it was 2.6% (active); in that of `CCCCOC(=O)NS(=O)(=O)c1sc(CC(C)C)cc1-c1ccc(Cn2c(CC)nc3c(C)cc(C)nc32)cc1`, 2.7% (active); in that of `CNCCC=C1c2ccccc2CCc2ccccc21`, 2.3% (active).

For `CC1CN(S(=O)(=O)c2cccc3cnccc23)CCN1` (configuration not stated), the inhibition is 3% (active). As for `O=C(O)c1cc(=O)c2c(Cl)cc(Cl)cc2[nH]1`, the figure is -1%; as for `COc1cccc(OC)c1OCCNCC1COc2ccccc2O1` (configuration not stated), 1.9% (active). In the case of `NC1(C(=O)O)CC1` it was 5.5% (active); in that of `CC(C)(C)[C@]1(O)CCN2C[C@H]3c4ccccc4CCc4cccc(c43)[C@@H]2C1`, -0.1%; in that of `NC[C@@H]1O[C@H](C23CC4CC(CC(C4)C2)C3)Cc2c1ccc(O)c2O`, 17.8% (active).

`O=c1[nH]cnc2[nH]ncc12`: the inhibition is 7.1% (active).

As to `Ic1ccc(N2CCN(Cc3c[nH]c4ncccc34)CC2)cc1`, the inhibition was 15.6% (active). `CCCOc1ccccc1-c1nc2n[nH]nc2c(=O)[nH]1`: the inhibition was -3%. As for `C#CCCN`, the figure is 0.1% (active); as for `O=C(O)c1cccnc1Nc1cccc(C(F)(F)F)c1`, 3.2% (active). For the compound `CC(=O)O[C@H]1C(=O)[C@@]2(C)C([C@H](OC(=O)c3ccccc3)[C@]3(O)C[C@H](OC(=O)[C@H](O)[C@@H](NC(=O)c4ccccc4)c4ccccc4)C(C)=C1C3(C)C)[C@]1(OC(C)=O)CO[C@@H]1C[C@@H]2O` (some centres not stated), the inhibition is 1.7% (active). In the case of `Cc1nc2n(c(=O)c1CCN1CCC(c3noc4cc(F)ccc34)CC1)CCCC2O` (configuration not stated) it was 1.5% (active). As for `C[N+](C)(C)CCOP(=O)(O)OP(=O)([O-])OC[C@H]1O[C@@H](n2ccc(N)nc2=O)C(O)[C@H]1O` (some centres not stated), the figure is -0.3%. As for `CCCc1c(-c2ccc(O)cc2)nn(-c2ccc(O)cc2)c1-c1ccc(O)cc1`, the figure is 17.5% (active); as for `COC(=O)[C@@H]1[C@H]2C[C@H]3c4[nH]c5ccccc5c4CCN3C[C@@H]2CC[C@@H]1O`, 1.4% (active); as for `O=C(O)c1cc2cc(Cc3cccnc3)ccc2o1`, -7.8%.

For `COc1ccccc1N1CCN(CCN2C(=O)CC3(CCCC3)CC2=O)CC1`, the inhibition was 17.2% (active). Turning to `CC(=O)/C(C)=N/O`, the inhibition was -5.2%. In the case of `O=C(O)CCC(=O)N1CCCC1C(=O)O` (configuration not stated) it was 4.1% (active). In the case of `O=[N+]([O-])c1ccc2c(c1)S(=O)(=O)C=C2` it was 2% (active). In the case of `COc1ccc2c(c1)CCC1C2CC[C@@]2(C)C1CC[C@@H]2NCCCCCCN1C(=O)C=CC1=O` (some centres not stated) it was -7.4%. Turning to `CCN1CCC[C@H]1CNC(=O)c1cc(S(N)(=O)=O)ccc1OC`, the inhibition was -1.2%. As to `O=c1cc(-c2ccccc2F)[nH]c2cc3c(cc12)OCO3`, the inhibition is 4.4% (active). Turning to `N#Cc1cc2nc(O)c(O)nc2cc1[N+](=O)[O-]`, the inhibition is 0.9% (active). In the case of `CC(N)C(=O)OC(C)(C)Cc1ccc(Cl)cc1` (configuration not stated) it was -3.5%; in that of `Oc1ccc(Cn2cc[nH]c2=S)cc1`, 5.9% (active). In the case of `CCCNC(C)C(=O)Nc1ccccc1C` (configuration not stated), the inhibition is -4.7%. Regarding `O=C(O)C1CCCNC1` (configuration not stated), the inhibition was 1% (active). In the case of `Cc1ccc([N+](=O)[O-])cc1S(=O)(=O)N(C)C` it was 9.9% (active); in that of `COc1ccc2c(c1OC)C(=O)O[C@@H]2[C@H]1c2c(cc3c(c2OC)OCO3)CCN1C`, -4.2%. As for `N=C(N)SCCc1cnc[nH]1`, the figure is 2.7% (active).

For the compound `c1ccc2nc(C3=NCCN3)ccc2c1`, the inhibition is 0.1% (active). As for `C[C@]12C[C@H](O)[C@H]3[C@@H](CCC4=CC(=O)CC[C@@]43C)[C@@H]1CC[C@@H]2C(=O)CO`, the figure is 1% (active). As to `Cc1nn(-c2ccccc2)c(C)c1C=NN1CCN(Cc2ccccc2)CC1`, the inhibition is 5.8% (active).

For the compound `Clc1ccc2nsnc2c1NC1=NCCN1`, the inhibition was 1.5% (active). As for `S=C([S-])OC1CC2C[C+]1C1CCCC21` (configuration not stated), the figure is -1.8%; as for `COC(=O)[C@@H](N)Cc1ccc(O)c(O)c1`, 1.3% (active). In the case of `O=C(O)C1=CCCN(CCON=C(c2ccccc2)c2ccccc2)C1` it was 1.1% (active). As for `CN(CC[C@@H](Oc1ccc(C(F)(F)F)cc1)c1ccccc1)CC(=O)O`, the figure is 6.8% (active); as for `NC(N)=NC(N)=Nc1cccc(Cl)c1`, 9.6% (active); as for `CN1CCN(CCCN2c3ccccc3Sc3ccc(Cl)cc32)CC1`, 46.5% (active).

For the compound `COC(=O)[C@H](NC(=O)c1cc(-c2ccccc2)nc2ccccc12)c1ccccc1`, the inhibition was 4.9% (active). Take `CCC(NC(C)C)C(O)c1ccc(O)c(O)c1` (configuration not stated): the inhibition was 6.4% (active). With `Clc1ccc(Cn2c(CN3CCCC3)nc3ccccc32)cc1`, the inhibition is -0.7%. In the case of `NCCc1ccc(O)c(O)c1` it was 8.1% (active); in that of `O=c1[nH]c2ccccc2c2ccccc12`, -9.8%; in that of `CC(C)Cn1c(=O)n(C)c(=O)c2[nH]cnc21`, 1.8% (active). As for `CN[C@H](CC(C)C)C(=O)N[C@H]1C(=O)N[C@@H](CC(N)=O)C(=O)N[C@H]2C(=O)N[C@H]3C(=O)N[C@H](C(=O)N[C@H](C(=O)O)c4cc(O)cc(O)c4-c4cc3ccc4O)[C@H](O)c3ccc(c(Cl)c3)Oc3cc2cc(c3O[C@@H]2O[C@H](CO)[C@@H](O)[C@H](O)[C@H]2O[C@H]2C[C@](C)(N)[C@H](O)[C@H](C)O2)Oc2ccc(cc2Cl)[C@H]1O`, the figure is 3.1% (active); as for `Nc1c2c(nc3ccccc13)CCCC2`, -3.1%; as for `CN(C)CCOC(c1ccccc1)c1ccccc1`, 4.3% (active). In the case of `CN1CCC(=C2c3ccccc3C=Cc3ccccc32)CC1` it was 2.2% (active).

As for `CN=C(NC#N)NCCSCc1nc[nH]c1C`, the inhibition is 3.1% (active). In the case of `CC(=O)[C@H]1CC[C+]2C3CC=C4C[C@@H](OS(=O)(=O)[O-])CC[C@]4(C)C3CC[C@@]21C` (some centres not stated) it was 1.8% (active).
